Here are results for five compounds from PubChem BioAssay (NCATS).

For assay [1], the target named is Alpha-galactosidase (Coffea arabica) (UniProt Q42656). The assay can be described thus: Counterscreen for Glucocerebrosidase Inhibitors: qHTS Assay for Coffee Bean alpha-Galactosidase at pH 4.5 (AID 957; active = well fitted curve in the direction sought with a large enough effect; an effect the other way counts as inactive or inconclusive;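 also: plate controls were enzyme alone for no effect and no enzyme for full effect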). Summed up:
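Coffee bean enzyme (2 nM) with 80 uM 4-methylumbelliferyl alpha-D-galactopyranoside in 50 mM citric acid, 0.005% Tween-20, pH 4.5, 20 min at room temperature; compounds 0.7 nM–77 uM. Stopped at pH 10, fluorescence 365/440 nm; AC50 from Hill fits.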

The target is the same in assay [2]. Kind of assay: Counterscreen for Glucocerebrosidase Inhibitors: qHTS Assay for Coffee Bean alpha-Galactosidase at pH 5.9 (AID 998; active = well fitted curve in the direction sought with a large enough effect; an effect the other way counts as inactive or inconclusive;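 also: plate controls were uninhibited enzyme for no effect and no-enzyme basal signal for full effect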). The gist of the method: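 Green coffee bean enzyme (2 nM final) was incubated with compounds (0.7 nM–77 uM) and 4-methylumbelliferyl alpha-D-galactopyranoside (80 uM) in citrate buffer pH 5.9, 20 min at room temperature. High-pH stop; fluorescence 365/440 nm; AC50 from Hill fits.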

Assay [3] can be described thus: qHTS for Inhibitors of the Functional Ribonucleoprotein Complex (vRNP) of Lassa (LASV) Arenavirus: LASV Primary Screen - GLuc reporter signal (AID 1347082; calls by dose curve; tested in HEK293 reporter line; also: nearly all actives have a fitted effect of over 60% in size; also: potency is read from the fitted curve at half-maximal effect; as to activity change, negative = inhibition: % is scaled to controls: 0 for no effect and ±100 for the full control effect).
Assay [4] can be described thus: qHTS for Inhibitors of the Functional Ribonucleoprotein Complex (vRNP) of Lassa (LASV) Arenavirus: Viability assay - alamar blue signal for LASV Primary Screen (AID 1347083; calls by dose curve; tested in HEK293 reporter line; also: nearly all actives have a fitted effect of over 80% in size; also: potency is read from the fitted curve at half-maximal effect).
The nature of assay [5]: qHTS for Inhibitors of the Functional Ribonucleoprotein Complex (vRNP) of Lymphocytic Choriomeningitis Arenaviruses (LCMV): Viability assay - alamar blue signal for LCMV Primary Screen (AID 1347085; calls by dose curve; tested in HEK293 reporter line; also: nearly all actives have a fitted effect of over 80% in size; also: potency is read from the fitted curve at half-maximal effect).
Assay [6] can be described thus: Inducers of the Endoplasmic Reticulum Stress Response (ERSR) in human glioma: Validation (AID 504836; active = well fitted curve in the direction sought with a large enough effect; an effect the other way counts as inactive or inconclusive; also: 0% is about no effect). The gist of the method: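 Stably transfected U87-MG human glioma cells carrying a GRP78-based luminescent sensor were seeded at 1000 cells/well, pin-dosed with compounds and incubated 16 h. Luciferase reagent was then added, and end-point luminescence was read after 10 min at room temperature.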

The target of assay [7] is Nucleoprotein (Lymphocytic choriomeningitis virus (strain Armstrong)) (UniProt P09992). The assay can be described thus: qHTS for Inhibitors of the Functional Ribonucleoprotein Complex (vRNP) of Lymphocytic Choriomeningitis Arenaviruses (LCMV): LCMV Primary Screen - GLuc reporter signal (AID 1347086). Also: nearly all actives have a fitted effect of over 70% in size. Also: potency is read from the fitted curve at half-maximal effect. As to activity change, negative = inhibition: % is scaled to controls: 0 for no effect and ±100 for the full control effect.
Sequence of Nucleoprotein (Lymphocytic choriomeningitis virus (strain Armstrong)) (P09992 whole entry, looked up): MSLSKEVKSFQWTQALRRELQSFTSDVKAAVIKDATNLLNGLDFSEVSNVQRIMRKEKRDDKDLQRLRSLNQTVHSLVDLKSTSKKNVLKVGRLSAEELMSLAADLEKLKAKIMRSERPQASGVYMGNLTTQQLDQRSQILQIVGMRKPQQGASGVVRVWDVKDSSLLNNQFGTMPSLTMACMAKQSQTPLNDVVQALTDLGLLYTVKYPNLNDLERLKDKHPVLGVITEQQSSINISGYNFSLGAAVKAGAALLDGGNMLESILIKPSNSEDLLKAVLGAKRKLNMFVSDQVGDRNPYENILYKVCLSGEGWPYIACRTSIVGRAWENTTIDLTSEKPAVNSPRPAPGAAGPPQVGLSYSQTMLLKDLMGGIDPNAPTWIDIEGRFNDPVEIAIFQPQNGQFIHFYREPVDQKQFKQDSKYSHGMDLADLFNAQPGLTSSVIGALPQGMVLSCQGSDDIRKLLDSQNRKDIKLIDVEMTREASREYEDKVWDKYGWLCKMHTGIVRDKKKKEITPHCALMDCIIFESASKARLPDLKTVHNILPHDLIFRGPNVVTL
Assay [8] in a line: Cytotoxicity counterscreen for inhibitors of SARS-CoV-2 cell entry (AID 1645845). Also: % is scaled to controls: 0 for no effect and ±100 for the full control effect; nearly all actives have a fitted effect of over 50% in size. The gist of the method: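 Expi293F/hACE2 cells seeded overnight; cpd pin-transferred in DMSO, 1 h preincubation, + media, 48 h 37 C 5% CO2; ATPLite 1step luminescence; normalized to cells and no cells.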
The nature of assay [9]: Primary qHTS to identify inhibitors of SARS-CoV-2 cell entry (AID 1645846). Also: nearly all actives have a fitted effect of over 45% in size. The following applies: activity change, negative = inhibition: at 57.1 µM (top of the series) unless noted. Summed up: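 Data are normalized to wells receiving SARS-CoV-2-S pseudoparticles and those given bald particles. Entry signal was luciferase luminescence in stable hACE2 Expi293F cells, 48 hr post-infection, after 1 hr compound pretreatment.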

Records with an inconclusive call do not appear. Active and inactive are the calls of the source. Unless noted, calls follow the shape of the full dose curve.

Sequence of Alpha-galactosidase (Coffea arabica) (Q42656 whole entry, looked up): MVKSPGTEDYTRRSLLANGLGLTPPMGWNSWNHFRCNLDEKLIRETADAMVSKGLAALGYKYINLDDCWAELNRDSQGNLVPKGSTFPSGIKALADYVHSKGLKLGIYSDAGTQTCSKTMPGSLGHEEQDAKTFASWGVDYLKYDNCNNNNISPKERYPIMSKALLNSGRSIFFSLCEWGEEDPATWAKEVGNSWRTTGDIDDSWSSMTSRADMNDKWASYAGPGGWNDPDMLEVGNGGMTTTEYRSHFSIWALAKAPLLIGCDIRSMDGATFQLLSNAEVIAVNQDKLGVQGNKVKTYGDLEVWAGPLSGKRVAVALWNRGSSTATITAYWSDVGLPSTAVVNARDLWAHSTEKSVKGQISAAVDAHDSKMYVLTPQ

With `COCCCCC(=NOCCN)c1ccc(C(F)(F)F)cc1`, the call in assay [1] and in assay [2] was inactive. The Potency entry in [3] was “inactive”. In addition, the Potency is 1.93 µM (active) in assay [4] and 38.5 µM (active) in [5].
As for `c1ccc(C(NCCNC(c2ccccc2)c2ccccc2)c2ccccc2)cc1`, the call in assay [6] was inactive. For the same compound, the Potency entry in assay [3], in assay [4] and in assay [5] was “inactive” in each case.
As for `C=CCNc1c(O)cc2c(O)c1C[C@@H](C)C[C@H](OC)[C@@H](O)[C@@H](C)C=C(C)[C@H](OC(N)=O)[C@@H](OC)C=CC=C(C)C(=O)N2`, the Potency in assay [3] was 10.9 µM (active); in assay [4], 4.85 µM (active); in assay [7], 4.85 µM (active).
With `COc1ccc(-c2cc3nccn3c(Nc3ncccc3C(N)=O)n2)cc1OC`, the Potency entry in [3], in assay [7] and in assay [8] was “inactive” throughout. Moreover, the Potency in assay [4] is 2.17 µM (active).
As for `C[C@]1(c2nc3c(C(N)=O)cccc3[nH]2)CCCN1`, the Potency entry in assay [3] and in assay [7] was “inactive” each time. For the same compound, the Potency in assay [4] is 2.73 µM (active). Also, the activity change, negative = inhibition in assay [9] is -3.68%.
